Here are results for 40 compounds from PubChem BioAssay (NCATS).

Activity calls are given as the source filed them. The rule behind the calls is not given here. Bounds are passed on as bounds.
Potency is the fitted concentration of half-maximal effect.

For this experiment, the system named is HIV-1 nucleocapsid protein NCp7 (binding to TG oligonucleotide). Put plainly: HIV Nucleocapsid (AID 346).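 Note: potency is for inhibitors that block NC binding and lower polarization.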 Particulars: HIV-1 NC / fluorescein-TGTGTGTG probe, fluorescence polarization. In short, it runs like this:
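10 nM TG4xF probe with 100 nM nucleocapsid protein in high-salt Hepes pH 7.5 (250mM NaCl) containing 1uM ZnCl2 and reducing agents. Compound inhibition of binding was read as fluorescein polarization after 1 hr at room temperature.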
On the technique in general: In fluorescence polarisation assays a small probe gives low polarisation when free and higher when bound to something large.
On to `N#Cc1cccc(-c2cncnc2NCc2cccnc2)c1`, for which the Potency is > 20 µM (inactive).
The same measure for `CN1CCN(c2ncc3nc(-c4ccc(Cl)cc4)c(=O)n(C)c3n2)CC1`: > 20 µM (inactive).
As for `O=C(c1cccc(F)c1)N1CCC2(CC1)CN(c1ccncc1)C2`, the figure is > 20 µM (inactive); as for `COCC(=O)N1CCC[C@@]2(CCN(Cc3cc(C(F)(F)F)cc(C(F)(F)F)c3)C2)C1`, > 20 µM (inactive); as for `CN(C)C(=O)c1ccc(-c2nc(N3CCOCC3)c3ccccc3n2)cc1`, > 20 µM (inactive).
As for `N#CCCn1c(=O)c(-c2ccc(F)cc2)nc2cnc(OCc3ccccc3)nc21`, the figure is > 20 µM (inactive); as for `CCNc1ncc2nc(CCc3ccccc3)c(=O)n(CCOC)c2n1`, > 20 µM (inactive); as for `Cc1cnc(CNc2ncncc2-c2ccccc2C#N)cn1`, > 20 µM (inactive).
In the case of `Cn1cccc1C(=O)N1CCC[C@@]2(CCN(c3ccccn3)C2)C1`, the Potency is > 20 µM (inactive).
As for `O=C(c1cnccn1)N1CCC[C@@]2(CCN(Cc3cc(C(F)(F)F)cc(C(F)(F)F)c3)C2)C1`, the figure is > 20 µM (inactive); as for `O=c1c(CCc2ccccc2)nc2cncnc2n1Cc1ccc(F)cc1`, > 20 µM (inactive); as for `CS(=O)(=O)N1CCC[C@@]2(CCN(C(=O)Nc3cccc(F)c3)C2)C1`, > 20 µM (inactive).
The same measure for `COc1ccccc1CNc1ccnc(-c2ccccc2C(F)(F)F)n1`: > 20 µM (inactive); for `COc1ncc2ncc(=O)n(C[C@H]3CCCO3)c2n1`: > 20 µM (inactive); for `Cn1cccc1C(=O)N1CCC[C@@]2(CCN(Cc3cc(C(F)(F)F)cc(C(F)(F)F)c3)C2)C1`: > 20 µM (inactive).
Consider `COc1cccc(Cn2c(=O)cnc3cnc(OCc4ccccc4)nc32)c1`, for which the Potency was > 20 µM (inactive).
The same measure for `CN(Cc1ccco1)c1ncnc2ccc(-c3ccccc3C(F)(F)F)cc12`: > 20 µM (inactive); for `COc1ccc(C(=O)N2CCC3(CC2)CCN(c2ccccn2)CC3)cc1`: > 20 µM (inactive); for `CC(=O)N1CCC[C@@]2(CCN(Cc3cc(C(F)(F)F)cc(C(F)(F)F)c3)C2)C1`: > 20 µM (inactive).
As for `c1cn(-c2ncnc3ccc(-c4ccoc4)cc23)cn1`, the figure is > 20 µM (inactive).
The same measure for `O=C(c1cccc(F)c1)N1CCC2(CC1)CN(c1ccccc1)C2`: > 20 µM (inactive); for `O=C(c1ccncc1)N1CCC2(CCN(Cc3nccs3)CC2)CC1`: > 20 µM (inactive).
Consider `O=S(=O)(c1ccccc1)N1CCC[C@@]2(CCN(c3ncccn3)C2)C1`, for which the Potency is > 20 µM (inactive).
As for `COCCn1c(=O)c(C)nc2cnc(N3CCOCC3)nc21`, the figure is > 20 µM (inactive); as for `CN1CCN(c2ncc3nc(-c4cn(C)c5ccccc45)c(=O)n(Cc4cccs4)c3n2)CC1`, > 20 µM (inactive).
The same measure for `O=C(c1ccncc1)N1CCC2(CC1)CCN(c1ncccn1)CC2`: > 20 µM (inactive); for `O=C(Nc1ccccc1)N1CCC2(CC1)CCN(C(=O)c1cnccn1)CC2`: > 20 µM (inactive); for `COc1ncc2nc(-c3cccs3)c(=O)n(-c3ccccc3)c2n1`: > 4 µM (inactive).
Regarding `COc1ccccc1CNc1ccnc(-c2ccccc2CN(C)C)n1`, the Potency is > 20 µM (inactive).
On to `CC(=O)NCCNc1ncnc2ccc(-c3ccccc3C)cc12`, for which the Potency was > 20 µM (inactive).
As for `CN(C)Cc1ccccc1-c1cncnc1Nc1ccc(F)cc1`, the figure is > 20 µM (inactive); as for `CN1CCN(c2ncc3nc(CCc4ccccc4)c(=O)n(C4CC4)c3n2)CC1`, > 20 µM (inactive).
Turning to `CN(C)c1ccc(-c2cc(-n3ccnc3)ncn2)cc1`, the Potency was > 20 µM (inactive).
As for `COc1cccc(-c2cc(NCCc3c[nH]c4ccc(OC)cc34)ncn2)c1`, the figure is > 20 µM (inactive); as for `COc1ccccc1CNc1ncncc1-c1ccoc1`, > 20 µM (inactive).
In the case of `CN(C)Cc1ccccc1-c1cc(N(C)C)ncn1`, the Potency was > 20 µM (inactive).
The same measure for `O=C(Oc1ccccc1)N1CCC2(CCCN(c3ccc(-c4ccccc4)cc3)C2)CC1`: > 20 µM (inactive).
As for `O=C(c1ccco1)N1CCC2(CCCN(Cc3ccccc3)C2)CC1`, the figure is > 20 µM (inactive).
For `CN(C)c1ncc2ncc(=O)n(C)c2n1`, the Potency is > 20 µM (inactive).
The same measure for `COc1ccc(CNc2ncnc3ccc(-c4c(C)noc4C)cc23)c(OC)c1`: > 20 µM (inactive).
